# Measured values: PubChem BioAssay AID1159580 (chemical genetic matrix, 2015)
# The campaign covered roughly 5,500 compounds. About 2,000 (36%) were called active. About 18% were inconclusive and are not listed. This is one part of the list. Unmarked numbers belong to inactive results. Rule as the data show it: active = normalized growth mostly below about 0.91 (no sharp cut-off); inconclusive = no clear call, values can overlap the other calls; inactive = mostly above about 0.92.
# Experiment: chemical genetic growth profiling, strain panel (AID 1159580);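 also: tested at 20 µM; growth read once vehicle control cultures reached saturation at 30 °C; 1 = growth at the plate median or of vehicle wells; lower values mean less growth of the strain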
# Details: growth OD
structure (smiles),measurement,setting,value
O=C(O)CCCc1ccc(N(CCCl)CCCl)cc1,normalized growth,"S. cerevisiae deletion strains, locus YNL175C, strain NOP13, stronger effect = lower value",1.04
same,normalized growth,"S. cerevisiae deletion strains, locus YNL183C, strain NPR1, stronger effect = lower value",0.908
same,normalized growth,"S. cerevisiae deletion strains, locus YNL197C, strain WHI3, stronger effect = lower value",0.989
same,normalized growth,"S. cerevisiae deletion strains, locus YNL209W, strain ssb2, stronger effect = lower value",0.976
same,normalized growth,"S. cerevisiae deletion strains, locus YNL224C, strain SQS1, stronger effect = lower value",1
same,normalized growth,"S. cerevisiae deletion strains, locus YNL233W, strain BNI4, stronger effect = lower value",1.03
same,normalized growth,"S. cerevisiae deletion strains, locus YNL248C, strain rpa49, stronger effect = lower value",0.882 (active)
same,normalized growth,"S. cerevisiae deletion strains, locus YNL250W, strain rad50, stronger effect = lower value",0.819 (active)
same,normalized growth,"S. cerevisiae deletion strains, locus YNL271C, strain bni1, stronger effect = lower value",0.967
same,normalized growth,"S. cerevisiae deletion strains, locus YNL298W, strain CLA4, stronger effect = lower value",0.896 (active)
same,normalized growth,"S. cerevisiae deletion strains, locus YNL307C, strain MCK1, stronger effect = lower value",0.983
same,normalized growth,"S. cerevisiae deletion strains, locus YNL322C, strain KRE1 (second series), stronger effect = lower value",0.943
same,normalized growth,"S. cerevisiae deletion strains, locus YNR049C, strain mso1, stronger effect = lower value",0.959
same,normalized growth,"S. cerevisiae deletion strains, locus YNR052C, strain pop2, stronger effect = lower value",0.985
same,normalized growth,"S. cerevisiae deletion strains, locus YOL006C, strain TOP1, stronger effect = lower value",1.11
same,normalized growth,"S. cerevisiae deletion strains, locus YOL012C, strain htz1",1.27
same,normalized growth,"S. cerevisiae deletion strains, locus YOL147C, strain pex11, stronger effect = lower value",0.99
same,normalized growth,"S. cerevisiae deletion strains, locus YOR001W, strain rrp6, stronger effect = lower value",1.03
same,normalized growth,"S. cerevisiae deletion strains, locus YOR061W, strain CKA2, stronger effect = lower value",0.969
same,normalized growth,"S. cerevisiae deletion strains, locus YOR069W, strain VPS5, stronger effect = lower value",0.975
same,normalized growth,"S. cerevisiae deletion strains, locus YOR070C, strain gyp1, stronger effect = lower value",0.984
same,normalized growth,"S. cerevisiae deletion strains, locus YOR080W, strain dia2, stronger effect = lower value",0.963
same,normalized growth,"S. cerevisiae deletion strains, locus YOR083W, strain WHI5 (second series), stronger effect = lower value",0.99
same,normalized growth,"S. cerevisiae deletion strains, locus YOR083W, strain WHI5, stronger effect = lower value",0.94
same,normalized growth,"S. cerevisiae deletion strains, locus YOR106W, strain vam3, stronger effect = lower value",0.918
same,normalized growth,"S. cerevisiae deletion strains, locus YOR136W, strain idh2, stronger effect = lower value",0.987
same,normalized growth,"S. cerevisiae deletion strains, locus YOR144C, strain elg1, stronger effect = lower value",0.987
same,normalized growth,"S. cerevisiae deletion strains, locus YOR184W, strain ser1, stronger effect = lower value",0.976
same,normalized growth,"S. cerevisiae deletion strains, locus YOR231W, strain MKK1, stronger effect = lower value",0.84 (active)
same,normalized growth,"S. cerevisiae deletion strains, locus YOR265W, strain rbl2, stronger effect = lower value",0.969
same,normalized growth,"S. cerevisiae deletion strains, locus YOR270C, strain vph1, stronger effect = lower value",0.986
same,normalized growth,"S. cerevisiae deletion strains, locus YOR290C, strain snf2, stronger effect = lower value",0.935
same,normalized growth,"S. cerevisiae deletion strains, locus YOR316C, strain cot1, stronger effect = lower value",0.976
same,normalized growth,"S. cerevisiae deletion strains, locus YPL051W, strain arl3, stronger effect = lower value",0.997
same,normalized growth,"S. cerevisiae deletion strains, locus YPL055C, strain LGE1, stronger effect = lower value",0.992
same,normalized growth,"S. cerevisiae deletion strains, locus YPL078C, strain atp4, stronger effect = lower value",0.952
same,normalized growth,"S. cerevisiae deletion strains, locus YPL106C, strain sse1, stronger effect = lower value",0.899
same,normalized growth,"S. cerevisiae deletion strains, locus YPL240C, strain hsp82, stronger effect = lower value",0.988
same,normalized growth,"S. cerevisiae deletion strains, locus YPL241C, strain CIN2, stronger effect = lower value",0.997
same,normalized growth,"S. cerevisiae deletion strains, locus YPL256C, strain CLN2, stronger effect = lower value",0.857
same,normalized growth,"S. cerevisiae deletion strains, locus YPR119W, strain clb2, stronger effect = lower value",0.985
same,normalized growth,"S. cerevisiae deletion strains, locus YPR141C, strain kar3, stronger effect = lower value",0.99
same,normalized growth,"S. cerevisiae deletion strains, locus YPR163C, strain tif3, stronger effect = lower value",0.984
same,normalized growth,"S. cerevisiae deletion strains, locus YPR167C, strain met16, stronger effect = lower value",0.994
same,normalized growth,"S. cerevisiae deletion strains, strain wtn01, stronger effect = lower value",0.993
same,normalized growth,"S. cerevisiae strains, strain wild type, stronger effect = lower value",0.984
